Compounds with a hit are over-represented: about 5.3% of the library has one in this group of screens.
M18AAP inhibitor – PfM18AAP enzyme inhibition | hit rate 1.2% among 290,000 | inhibition, % at 7.35 µM | recombinant PfM18AAP, H-Glu-NHMec fluorogenic cleavage;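 active means inhibition above the campaign mean inhibition over all tested compounds plus 3 SD, cut at about 28% in these data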
ALR H2O2 inh – inhibitors of human sulfhydryl oxidase ALR. purified ALR, DTT oxidation, H2O2 HRP-luminol luminescence. P55789. hit rate 3.8% among 290,000. inhibition, % (test concentration not listed). AID 485317;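 active means mean replicate inhibition above about 79%, with every replicate also reaching it, limit read from the data; inconclusive means only one of the two criteria met; inactive means mean below limit and not every replicate reaching it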
Target sequence (P55789 whole entry, looked up): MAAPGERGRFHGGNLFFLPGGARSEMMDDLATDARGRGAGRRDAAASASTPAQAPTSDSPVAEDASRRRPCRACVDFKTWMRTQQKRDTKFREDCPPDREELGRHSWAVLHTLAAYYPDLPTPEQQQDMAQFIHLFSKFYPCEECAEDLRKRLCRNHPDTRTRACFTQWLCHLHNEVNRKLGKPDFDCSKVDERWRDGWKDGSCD
HIF activator – HIF pathway transcriptional activation; U2OS HRE-luciferase reporter, luminescence; normalized: DMSO 0%, desferrioxamine 100%; hit rate 0.32% among 300,000; activation, % at 7.5 µM (by protocol);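 active means mean activation of at least 10% of the iron chelator positive control signal, with at least half of replicates also reaching 10%; inconclusive means mean and replicate majority disagree about reaching 10%; inactive means mean and most replicates under 10%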
Mot1-301 SUMO – SUMOylation pathway inhibition by Mot1-301 growth rescue | AID 2716 | growth rescue, % at 18.8 µM | hit rate 1% among 320,000 | S. cerevisiae Mot1-301 growth rescue, ATP luminescence, 38.5C; percent above DMSO median, 100 means doubled;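 active means every valid replicate shows activation above 250% relative to neutral control wells; inactive means the rest, any valid replicate at or below 250%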
Hits are given with their value; . = inactive; ? = inconclusive; / = no result given.

SMILES	M18AAP inhibitor	ALR H2O2 inh	HIF activator	Mot1-301 SUMO
CC1Cc2ccccc2N1C(=O)CN(C)CC(=O)Nc1ccc(F)cc1 (configuration not stated)	/	/	/	.
O=C(O)c1ccc(-n2c(-c3cc(-c4ccco4)[nH]n3)n[nH]c2=S)cc1	.	96	.	/
O=C(COc1ncnc2ccccc12)NCc1ccco1	.	.	.	.
COc1cccc(Cn2cc(C)cc(NC(=O)NCc3ccccc3)c2=O)c1	.	.	.	.
Cc1cnc(C(=O)OCC(=O)Nc2oc(-c3ccccc3)c(-c3ccccc3)c2C#N)cn1	.	97.4	.	.
COc1cc(C2c3sc(=O)[nH]c3SC3C(=O)N(c4ccc(Br)cc4)C(=O)C32)ccc1O (configuration not stated)	28	.	.	.
O=C(NNC(=O)c1cccnc1SCc1cccc([N+](=O)[O-])c1)c1ccccn1	.	.	29.9	.
CCOC(=O)c1c(-c2cccc(C)c2)csc1NC(=O)C1CC=CCC1C(=O)O (configuration not stated)	.	98	.	.
CCOc1ccc(-c2cc(C(=O)OC)nc3c2c(=O)n(C)c(=O)n3C)cc1	.	.	.	/
CN(c1ccccc1)S(=O)(=O)c1cccc(NS(=O)(=O)c2cccc(C(=O)O)c2)c1	/	/	/	.
Cc1cc(C)c(C(=O)NCC(=O)c2ccccc2)c(C)c1	/	.	.	.
COC(=O)C1C(O)=C(C=Nc2ccc(N)cc2)C(=O)CC1(C)C (configuration not stated)	.	.	.	.
COc1cc(/C=N/N2CCN(c3ccc(Cl)cc3)CC2)cc(OC)c1OC(C)=O	.	.	.	.
CCc1nnc(NC(=O)CCC(=O)Nc2ccc(OC)cc2OC)s1	.	.	.	.
N#CC1=C(N)OC2=C(C(=O)CC(c3ccco3)C2)C1c1ccc(OCc2c(F)cccc2Cl)cc1 (configuration not stated)	.	.	.	.
CC(C)OCCCn1c(=NC(=O)c2ccncc2)c(C#N)cc2c(=O)n3ccccc3nc21	.	97	.	.
COc1ccc(CNC(=O)CS(=O)(=O)Cc2nc(-c3ccc(OC)cc3)oc2C)cc1	.	.	.	.
Cc1cccc(NC(=O)CN(CC2CCCO2)C(=O)c2cc(S(=O)(=O)N(C)C)ccc2F)c1C (configuration not stated)	/	.	/	.
COc1ccc(F)cc1CSc1nnnn1-c1ccc(O)cc1	.	.	477	.
Cc1c(NS(=O)(=O)c2ccccc2)cc(Cl)c(O)c1C	.	99	.	.
O=C(COC(=O)c1ccccc1[N+](=O)[O-])Nc1cc(S(=O)(=O)N2CCOCC2)ccc1N1CCCC1	.	/	.	.
O=C(NC1CCN(C(=S)Nc2ccc(F)cc2)CC1)c1ccco1	.	/	.	.
CC1CC2=C(C(=O)O1)C(c1ccc(Cl)cc1)Nc1ccccc1N2 (configuration not stated)	.	98.8	.	.
CCN(CCCNC(=O)CCCN1C(=O)COc2ccc(C)cc21)c1cccc(C)c1	.	98	.	.
Cc1ccc(CNC(=O)/C(C#N)=C\c2ccc(N(C)C)cc2)cc1	.	98	.	.
SMILES	M18AAP inhibitor	ALR H2O2 inh	HIF activator	Mot1-301 SUMO
CCCCn1c(N)c(NCC(C)C)c(=O)[nH]c1=O	.	.	.	.
COc1ccc(Cl)cc1NC(=O)C/C(C)=N/NC(=O)c1ccc(O)cc1	.	.	.	.
O=C(NC(=S)NC(=O)c1ccccc1F)c1ccccc1F	.	89.2	.	.
COc1cc2c(=O)n(CCC(=O)NCC3CCCO3)c(=O)n(CC(=O)Nc3ccc(F)cc3)c2cc1OC (configuration not stated)	.	.	.	283.5
COc1ccc(S(=O)(=O)N2CCCC(C(=O)NCCN3CCOCC3)C2)cc1C (configuration not stated)	.	.	.	318
CCOC(=O)c1c(N)sc(-c2ccccc2)c1C	.	98.7	.	.
O=C(Oc1coc(CSc2nnc(NC(=O)C3CC3)s2)cc1=O)c1c(F)cccc1F	.	97	.	.
Cc1ccc(C(=O)OCC(=O)NN2C(=O)NC3(CCC(C)CC3)C2=O)cc1 (configuration not stated)	/	.	.	.
O=C(NNC(=O)C1CCN(Cc2ccc(F)cc2Cl)CC1)Nc1ccc([N+](=O)[O-])cc1	.	/	.	.
O=C(N/N=C/c1ccc(O)c(O)c1)c1cccc(S(=O)(=O)N2CCCC2)c1	/	99.0	.	.
CC1CC(C)CN(C(=O)COC(=O)CNC(=O)C23CC4CC(CC(C4)C2)C3)C1 (configuration not stated)	/	.	.	.
Cc1ccccc1N/N=C1\CCCNC1=O	.	.	.	.
NC(=O)c1ccsc1NC(=O)COC(=O)COc1ccccc1F	.	77.6	.	.
Cc1ccccc1C(=O)NC1CCN(C(=O)NC2CCCCC2)CC1	.	.	.	.
CC(CC(=O)Nc1ccccc1)NCCCN1CCCC1=O (configuration not stated)	.	.	.	.
Cc1ccc(Sc2ncccc2C(N)=O)cc1	/	.	.	.

Compound activity from PubChem.
